From PubChem BioAssay (EPA / NIEHS)
Some structures have more than one record in an assay (separate samples or runs), and their calls can disagree. Active and inactive are the calls of the source. How the source made its calls: active means hit-call score of the fitted dose curve at least 0.9, where 1 is the maximum; inactive means score below 0.9.

Test: ATG_PBREM_CIS: Attagene CIS-FACTORIAL HepG2 Assay for human Phenobarbital-responsive Enhancer Module (PBREM) (AID 2282955)
Settings: HepG2 PBREM cis-reporter, Attagene multiplexed transcription; actives raise or lower the signal
Protocol: ATG_CIS is a cell-based, multiplexed-readout assay that uses HepG2, a human liver cell line, with measurements taken at 24 hours after chemical dosing in a 24-well plate.ATG_PBREM_CIS is one of 52 assay component(s) measured or calculated from the ATG_CIS assay. It is designed to make measurements of mRNA induction, a form of inducible reporter, as detected with fluorescence intensity signals by Reverse transcription polymerase chain reaction (RT-PCR) and Capillary electrophoresis technology.Data from the assay component ATG_PBREM_CIS was analyzed into 1 assay endpoint. This assay endpoint, ATG_PBREM_CIS, was analyzed with bidirectional fitting relative to DMSO as the negative control and baseline of activity. Using a type of inducible reporter, measures of mRNA for gain or loss-of-signal activity can be used to understand the reporter gene at the transcription factor-level as they relate to the gene NR1I3. Furthermore, this assay endpoint can be referred to as a primary readout, because this assay has produced multiple assay endpoints where this one serves a reporter gene function. To generalize the intended target to other relatable targets, this assay endpoint is annotated to the nuclear receptor intended target family, where the subfamily is non-steroidal.
Human liver HepG2 cells are transiently transfected with multiple reporter transcription units (MRTUs) in 6-well plates using FuGene 6 reagent (Roche; 3 ml FuGene/1 mg DNA). The MRTU constructs are regulated by a cis-regulating element (promoter). […] A major difference between the CIS and TRANS system is that in CIS activities of endogenous TFs are measured, whereas the TRANS assay evaluates changes in activities of exogenous, chimeric NR-Gal4 proteins. […] At the end of 24 hour incubation, total RNA was isolated using TriZol reagent (Invitrogen). The isolated RNA is then reverse-transcribed using oligo(dT) primer and Mo-MLV reverse transcriptase (Invitrogen) with DNAse I (Ambion) treatment for 30 min. The one-tenth of the produced cDNA was amplified by PCR using Taq DNA polymerase (Invitrogen) and two reporter sequence-specific primers. The PCR products were fluorescently labeled by primer extension with 6-arboxyfluorescein (6-FAM) 5'-labeled reporter sequence-specific primer (2 min at 95 C, 20 s at 68 C and 10 min at 72 C) and these products were digested with 5U of HpaI (New England Biolabs) for 2h at 37 C. The fragments were purified using Qiaquick PCR columns (Qiagen), analyzed on an ABI 3130xL genetic analyzer (Applied Biosystems) with peak positions identified by using a set of X-rhodamine (ROX)-labeled MapMarker1000 molecular weight standards (BioVentures). The raw capillary electrophoresis data was processed using Attagraph software (Attagene).

| Structure (SMILES) | outcome | AC50 |
| --- | --- | --- |
| ClCc1cccnc1 | inactive | – |
| Fc1ccc(C2(Cn3cncn3)OC2c2ccccc2Cl)cc1 (stereo not given) | inactive | – |
| C[C@H]1CCCC(=O)CCC/C=C/c2cc(O)cc(O)c2C(=O)O1 | – | 5.35 µM (active) |
| O=S(=O)(c1ccc(Cl)cc1)c1ccc(Cl)cc1 | inactive | – |
| CCOP(=S)(OCC)Oc1nc(Cl)c(Cl)cc1Cl | inactive | – |
| N#Cc1ccccn1 | inactive | – |
| NC(=O)O | inactive | – |
| COc1cccc(C=O)c1 | inactive | – |
| CCOP(=S)(OCC)Oc1ccc(S(C)=O)cc1 (stereo not given) | inactive | – |
| C[C@]12CC[C@H](O)CC1=CC[C@@H]1[C@@H]2CC[C@]2(C)C(=O)CC[C@@H]12 | inactive | – |
| CC(C)(c1ccc(OCC2CO2)cc1)c1ccc(OCC2CO2)cc1 (stereo not given) | inactive | – |
| Clc1nc(Cl)nc(Cl)n1 | inactive | – |
| Cc1ccccc1N | inactive | – |
| CC(Br)C(=O)O (stereo not given) | inactive | – |
| O=C(O)C(F)(F)C(F)(F)C(F)(F)C(F)(F)C(F)(F)C(F)(F)F | inactive | – |
| O=C/C=C/c1ccccc1 | inactive | – |
| O=C(OC1CCCCC1)c1ccccc1C(=O)OC1CCCCC1 | inactive | – |
| COC(=O)c1sccc1S(=O)(=O)NC(=O)Nc1nc(C)nc(OC)n1 | inactive | – |
| C1CCC(NC2CCCCC2)CC1 | inactive | – |

| Structure (SMILES) | outcome | AC50 |
| --- | --- | --- |
| O=C(Cc1ccccc1)c1ccccc1 | inactive | – |
| COP(=O)(OC)OC | inactive | – |
| CCC(=O)C(CC(C)N(C)C)(c1ccccc1)c1ccccc1 (stereo not given) | inactive | – |
| Nc1cccc(Cl)c1 | inactive | – |
| CC(=O)C(Cl)C(=O)N(C)C (stereo not given) | inactive | – |
| Oc1cccc2cccnc12 | inactive | – |
| COc1cc2c(cc1OC)[C@@]13CCN4CC5=CCO[C@H]6CC(=O)N2[C@H]1[C@H]6[C@H]5C[C@H]43 | inactive | – |
| O=CC=O | inactive | – |
| CN(C)N=O | inactive | – |
| ClCCBr | inactive | – |
| Cn1sc(Cl)cc1=O | inactive | – |
| O=C1C2(Cl)C3(Cl)C4(Cl)C(Cl)(Cl)C5(Cl)C3(Cl)C1(Cl)C5(Cl)C24Cl (stereo not given) | inactive | 16 µM (active) |
| CCc1ccccc1N | inactive | – |
| N#CN=C(N)N | inactive | – |
| Nc1ccc(N=Nc2ccc(-c3ccc(N=Nc4c(S(=O)(=O)O)cc5cc(S(=O)(=O)O)c(N=Nc6ccccc6)c(O)c5c4N)cc3)cc2)c(N)c1 | inactive | – |
| CC(C)C1CCC(Cc2ccc(Cl)cc2)C1(O)Cn1cncn1 (stereo not given) | inactive | – |
| CCC(C)(C)c1ccc(O)c(C(C)(C)CC)c1 | inactive | – |
| COc1cc(-c2ccc(N)c(OC)c2)ccc1N | inactive | 29.2 µM (active) |
| CC(C)c1cccc(C(C)C)c1O | inactive | – |
